High-throughput results as filed in PubChem.
DAX1 inh-1 = NR0B1 (DAX1) inhibition; HEK293 Gal4-DAX1 luciferase reporter, luminescence; inhibition, % at 6.75 µM; 340,000 compounds, 0.99% hits; P51843;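 active means inhibition above the mean over all tested compounds plus 3 SD, cut at about 4.2% in these data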;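 further: 0% = DAX1-transfected cells with DMSO and 100% = empty-vector control cells with DMSO; inhibition shows as a rise in luminescence from relieved DAX1 repression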
Target sequence (P51843 207-470 limits assumed): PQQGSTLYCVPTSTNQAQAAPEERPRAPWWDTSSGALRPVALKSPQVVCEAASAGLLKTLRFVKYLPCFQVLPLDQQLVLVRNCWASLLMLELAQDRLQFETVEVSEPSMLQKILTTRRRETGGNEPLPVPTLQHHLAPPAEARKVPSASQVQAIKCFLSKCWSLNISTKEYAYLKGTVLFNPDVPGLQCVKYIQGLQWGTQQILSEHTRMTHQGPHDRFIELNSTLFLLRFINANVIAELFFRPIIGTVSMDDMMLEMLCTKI
hgDAF-12 ag = activates the H. glycines DAF-12 receptor ligand-binding domain; activation, % at 6.8 µM; HEK293 GAL4-hgDAF12 UAS-luciferase reporter, agonist luminescence; normalized to butyrate control; 370,000 compounds, 1.8% hits;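 active means activation above a cutoff set at the mean of all screened compounds plus 3 SD, cut at about 10% in these data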;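 further: 0% = DMSO wells and 100% = sodium butyrate wells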
DAX1 inh-2 = inhibitors of DAX1 repression of SF-1 activated StAR promoter; 370,000 compounds, 1.1% hits; inhibition, % at 6.8 µM; HEK293T StAR-luciferase reporter, SF-1/DAX-1 repression relief;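 active means inhibition above the mean over all tested compounds plus 3 SD, cut at about 3.6% in these data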;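 further: 0% = DAX-1 cells with DMSO and 100% = cells lacking DAX-1 with DMSO; higher inhibition means more luminescence from relief of DAX-1 repression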
PolyA inh = yeast polyadenylation inhibition; S. cerevisiae SKY197-pL101 polyadenylation reporter, beta-gal luminescence; efflux-impaired pdr1/pdr3 knockout yeast; score 100 = 6 SD above DMSO; activity score, % at 12 µM; 300,000 compounds, 0.02% hits; AID 1875;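 active means lowest replicate activity score at least 50, where 100 means six control SD above control mean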;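 further: yeast exposed to compound for 9 h at 30 °C; higher score means more reporter readthrough which indicates perturbed polyadenylation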
hcDAF12 agonist = activators of H. contortus DAF-12 nuclear receptor. AID 652067. activation, % at 6.8 µM. 370,000 compounds, 1.4% hits. HEK293 hcDAF-12 lit1-tk-luc reporter, luminescence; 0% DMSO, 100% Δ7-dafachronic acid;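 active means activation above the mean of all tested compounds plus 3 SD, cut at about 5.5% in these data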;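 further: 100% = response to 3 µM Δ7-dafachronic acid high control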
ssDAF-12 act = activates DAF-12 receptor from parasite S. stercoralis; 370,000 compounds, 1% hits; activation, % at 6.8 µM; HEK293 ssDAF-12/GRIP1 lit1-tk-luc reporter, luminescence; % of 3 µM dafachronic acid response; AID 652126;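 active means activation above the mean over all tested compounds plus 3 SD, cut at about 0.9% in these data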;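 further: 0% = DMSO-only wells and 100% = 3 µM delta7-dafachronic acid wells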
The depositor's hits bear a star; u = inconclusive; x = not tested or not shown. Shown are actives, neighbours in structure and some others; about 4.1% of the full set was active somewhere.

SMILES | DAX1 inh-1 | hgDAF-12 ag | DAX1 inh-2 | PolyA inh | hcDAF12 agonist | ssDAF-12 act
Cc1noc(C)c1NC(=O)Nc1ccc2c(c1)C(=O)N([C@H](C)CO)C[C@H](C)[C@@H](CN(C)S(=O)(=O)c1ccc(Cl)cc1)OCCCC[C@@H](C)O2 | 6.1* | -2 | 0 | x | -1 | -1
O=C(CSc1nnc(NC(=O)C2CC2)s1)Nc1ccc(F)cc1F | -1 | -1 | -1 | 24 | -2 | -1
CCc1ccccc1NC(=O)C1CCN(C(=O)c2cccs2)CC1 | 4.4* | 1 | 0 | -4 | 3 | -2
C=CCn1c(SCC(=O)Nc2ccccc2OC)nc2c([nH]c3ccccc32)c1=O | 0 | 4 | -1 | 0 | 5.9* | 0
CC(=O)Nc1ccc(C(=O)N(C)C(C(=O)Nc2ccc(C)cc2)c2ccccn2)cc1 (stereo not drawn) | -1 | 1 | 0 | 25 | 4 | 0
COc1ccc(OCC2CCNCC2)cc1 | 4.5* | 4 | 0 | -1 | 1 | 0
Brc1ccc(Cn2c(-c3ccc(Br)o3)nc3ccccc32)o1 | 0 | 0 | 1 | -21 | -2 | -1
Cc1cc(O)cc(=O)n1-c1ccc(Cl)c(C(F)(F)F)c1 | x | -1 | 0 | x | 1 | -1
CN1CCN(c2nc(-c3ccccc3Cl)nc3ccccc23)CC1 | 0 | 4 | 0 | -8 | 0 | -1
O[C@H]1CN(CC2CCCCC2)[C@@H](c2ccc(Cl)cc2)C[C@@H]1n1cc(C2CC2)nn1 | -1 | -2 | -1 | x | -1 | 0
CCc1c(C)c2ccc(OCC(=O)NCC3CCC(C(=O)O)CC3)c(C)c2oc1=O (stereo not drawn) | 2 | 11* | 0 | 19 | 0 | -1
CCCCNc1ccc2c(c1)OC[C@H](CC(C)C)NS2(=O)=O | x | 0 | -1 | x | -2 | -1
O=C(Nc1ccc(Br)cc1F)c1ccc2c(c1)OCCO2 | -1 | 11* | 3 | -8 | 4 | 1
Cc1cc(C(=O)N2CCc3ccccc3C2)n[nH]1 | 1 | 0 | 0 | -8 | 2 | 0
CCCC1CCC2(CCCN2CCOC(=O)Nc2ccccc2)CC1 (stereo not drawn) | x | 0 | x | x | 1 | -1
CC(=O)Nc1ccc(S(=O)(=O)NCc2ccccn2)cc1 | 4.3* | -1 | -1 | -14 | -1 | -1
O=C(Nc1ccccc1)SC1CCCCC1 | 2 | 12* | 1 | x | 3 | 0
Cc1ccc(Cc2c(-c3ccc(F)cc3)nc3ccc(Br)cn23)cc1 | x | 6 | 1 | x | 2 | -1
O=[N+]([O-])c1ccc(COn2nnc3ccccc32)cc1 | 1 | 2 | -1 | 2 | 0 | -1
CCc1nnc(NC(=O)CCn2cnc3ccccc3c2=O)s1 | x | -3 | 0 | 3 | -2 | 1.0*
CCc1cc(C(=O)NNC(=S)Nc2cccc(C)c2)cs1 | 2 | 6 | 2 | 8 | 1 | -1
Cc1ccccc1NC(=O)c1cccc(C(=O)Nc2ccccc2C)n1 | 0 | 0 | -1 | -17 | -3 | -2
COc1ccc(/C=C2\SC(=O)N(CCNC(=O)CN3C(=O)NC4(CCCC4)C3=O)C2=O)cc1 | 2 | 5 | 4.2* | u | 2 | 0
Clc1cc2nc(-c3cccnc3Cl)[nH]c2cc1Cl | 4.3* | 11* | 3.8* | u | 6.2* | 1.1*
CCCCN1CCN(C(=O)c2ccc(CNC(=O)c3cccc(Br)c3)cc2)CC1 | x | -3 | -1 | x | -2 | -1
SMILES | DAX1 inh-1 | hgDAF-12 ag | DAX1 inh-2 | PolyA inh | hcDAF12 agonist | ssDAF-12 act
O=C(NCc1ccccc1Cl)C(=O)NCC1OCCN1S(=O)(=O)c1ccc(F)cc1 (stereo not drawn) | 0 | -1 | -2 | -4 | -2 | -1
CC(C)CC1Nc2ncnc(N3CCN(c4ccccc4)CC3)c2N(Cc2ccc(Br)cc2)C1=O (stereo not drawn) | -1 | -2 | -1 | 1 | -1 | -1
COc1cc(Nc2c3ccccc3nc3ccccc23)cc(OC)c1OC | 1 | 4 | 0 | 0 | 5.7* | 0
COCC(C)NC(=O)c1nn(Cc2ccccc2)c(=O)c2ccccc12 (stereo not drawn) | 0 | -2 | 0 | 9 | -2 | -2
COC(=O)Cc1nnn2c1[C@H](C)[C@@H](OC)c1cccc(Cl)c1-2 | x | 1 | 0 | x | -1 | -1
CC(=NN1CCN(c2ccccn2)CC1)c1ccccc1O | x | 4 | 0 | x | -2 | -1
O=C(CS(=O)(=O)c1ccccc1)Nc1ccc(N2CCOCC2)cc1 | 1 | -1 | 0 | 4 | 0 | -2
CCOC(=O)C1(Cc2ccc(OC)cc2)CCN(C(=O)c2cc3ccccc3[nH]2)CC1 | 1 | 3 | 1 | 1 | 3 | 0.9*
CCOCCCNC(=O)Cn1cc2c(n1)CCCC2 | 5.4* | -3 | 1 | -4 | 0 | -1
Cn1c(C2CC(=O)N(Cc3ccccc3)C2)nc2ccccc21 (stereo not drawn) | 2 | 1 | 0 | 10 | -2 | 1.1*
CCOc1ccccc1C(=O)OCC(=O)Nc1cc(S(=O)(=O)N2CCOCC2)ccc1C | 0 | 1 | 2 | x | 1 | -1
O=C(c1ccco1)n1c(=S)nc2ccccn21 | 2 | 12* | 1 | -15 | 3 | 0
NS(=O)(=O)c1ccc(NC(=O)COC(=O)/C=C/c2ccc([N+](=O)[O-])cc2)cc1 | -1 | -1 | 0 | -10 | 0 | 3.0*
O=C(Nc1ccccc1)c1cc(-c2ccccc2Cl)no1 | 4.3* | 10 | 3 | -21 | 1 | 0
CCCN1CCN(CCCNC(=O)c2ccc3nc(N4CCCCC4)sc3c2)CC1 | 2 | 7 | 4.4* | 9 | 3 | -1
COc1ccc(C(=O)C(=O)N2CCN(C(=O)c3ccccc3C(F)(F)F)CC2)cc1OC | x | 0 | 0 | x | 0 | -1
CCCCn1c(CN2CCOCC2)nc2c1c(=O)n(C)c(=O)n2C | 0 | 11* | 0 | 6 | 0 | -1
Cc1nc(Nc2ccccc2)sc1C | 7.2* | 1 | 0 | -24 | 2 | -1
O=C(CSC1=NCCS1)Nc1nc2ccccc2s1 | 1 | 4 | 0 | 6 | 1 | 1.2*
COc1ccc(S(=O)(=O)Nc2ccc(-c3ccc4nncn4n3)cc2)c(OC)c1 | 0 | -1 | 0 | -8 | 0 | -1
O=C(CSc1nnc(-c2ccncc2)n1Cc1ccco1)Nc1ccccc1F | 6.2* | -2 | -1 | -10 | -2 | -2
O=[N+]([O-])c1ccccc1/C=C/C=N/N1CCCCC1 | 7.3* | 11* | 3 | 7 | 5 | 0
CCS(=O)(=O)N1Cc2ccccc2CC1C(=O)Nc1ccc(OC)c(OC)c1 (stereo not drawn) | -2 | -2 | 0 | 4 | 0 | -1
O=C(CSc1nnc(-c2ccncc2)n1Cc1ccco1)Nc1ccccc1Cl | 1 | -1 | 0 | 15 | -2 | -1
